Assay results as given in the supplement of paper PMC12669032.

Key:
Assay in all cases: growth AUC relative to DMSO control (median of replicates) (fraction); higher = more growth (less inhibition), active = hit call of the paper
Conditions in all cases: 20 µM; 24 h;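 active = AUC reduced over 20% with Padj below 0.05 in at least 2 of 3 replicates; inactive = otherwise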
[1] = system: Akkermansia muciniphila
Procedure, shortened: (§1)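 Area under the growth curve was normalised to the plate median of solvent-only wells, except on the industrial chemical plate, where row and column medians were used. Curves came from gut bacterial monocultures grown anaerobically at 37 °C in mGAM with 20 µM compound (1% DMSO), starting at OD600 0.05 and read at OD600 every hour for 24 h. The minimum OD of each curve was set to 0, and values are medians of three biological replicates grown on separate days.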

[2] = system: Bacteroides caccae
Procedure, shortened: as §1

[3] = system: Bacteroides clarus
Procedure, shortened: as §1

[4] = system: Bacteroides dorei
Procedure, shortened: as §1

[5] = system: Bacteroides stercoris
Procedure, shortened: as §1

[6] = system: Bacteroides thetaiotaomicron
Procedure, shortened: as §1

[7] = system: Bacteroides uniformis
Procedure, shortened: as §1

[8] = system: Bifidobacterium longum subsp. longum
Procedure, shortened: as §1

[9] = system: Clostridium difficile
Procedure, shortened: as §1

[10] = system: Collinsella aerofaciens
Procedure, shortened: as §1

[11] = system: Coprococcus comes
Procedure, shortened: as §1

[12] = system: Escherichia coli ED1a
Procedure, shortened: as §1

[13] = system: Escherichia coli IAI1
Procedure, shortened: as §1

[14] = system: Eubacterium rectale
Procedure, shortened: as §1

[15] = system: Fusobacterium nucleatum subsp. animalis
Procedure, shortened: as §1

[16] = system: Lactobacillus gasseri
Procedure, shortened: as §1

[17] = system: Lactobacillus paracasei
Procedure, shortened: as §1

[18] = system: Odoribacter splanchnicus
Procedure, shortened: as §1

[19] = system: Parabacteroides distasonis
Procedure, shortened: as §1

[20] = system: Parabacteroides merdae
Procedure, shortened: as §1

Measured: growth AUC

Cc1nc(C(F)(F)F)c(C(=O)Nc2c(Br)cc(OC(F)(F)F)cc2Br)s1
inactive: [1] 1.05 | [2] 0.984 | [3] 0.98 | [4] 0.946 | [5] 1.06 | [6] 0.945 | [7] 0.986 | [8] 1 | [9] 1.03 | [10] 1.01 | [11] 1.06 | [12] 1.02 | [13] 1.02 | [14] 0.852 | [15] 1.09 | [16] 1.15 | [17] 1.1 | [18] 0.942 | [19] 0.944 | [20] 1

CNC(=O)/C(=N/OC)c1ccccc1COc1cc(C(=O)O)ccc1C
inactive: [1] 1.01 | [2] 0.982 | [3] 1.03 | [4] 0.979 | [5] 0.967 | [6] 0.998 | [7] 1.01 | [8] 0.998 | [9] 0.991 | [10] 1 | [11] 0.984 | [12] 1.05 | [13] 0.978 | [14] 0.963 | [15] 0.949 | [16] 1.1 | [17] 0.98 | [18] 0.987 | [19] 1.01 | [20] 0.973

COc1cc(OC)nc(NC(=O)NS(=O)(=O)c2c(-c3nnn(C)n3)cnn2C)n1
inactive: [1] 1.13 | [2] 0.99 | [3] 1 | [4] 0.94 | [5] 1.08 | [6] 1.01 | [7] 1 | [8] 1.01 | [9] 0.961 | [10] 0.978 | [11] 1.01 | [12] 1.01 | [13] 0.988 | [14] 1.1 | [15] 1.02 | [16] 0.873 | [17] 1.04 | [18] 1.03 | [19] 0.845 | [20] 1.03

CCOC(=O)Nc1cccc(OC(=O)Nc2cccc(C)c2)c1
inactive: [1] 1.05 | [2] 0.951 | [3] 0.948 | [4] 0.882 | [5] 0.932 | [6] 0.979 | [7] 1.02 | [8] 1.02 | [9] 0.966 | [10] 0.901 | [11] 0.963 | [12] 0.94 | [13] 0.953 | [14] 1.01 | [15] 0.974 | [16] 0.896 | [17] 1.01 | [18] 1.08 | [19] 0.913 | [20] 0.932

CCOC(=O)c1nc(C(Cl)(Cl)Cl)n(-c2ccc(Cl)cc2Cl)n1
inactive: [1] 0.908 | [2] 1 | [3] 1 | [4] 0.99 | [5] 0.861 | [6] 0.966 | [7] 0.968 | [8] 0.983 | [9] 0.983 | [10] 0.952 | [11] 0.946 | [12] 1 | [13] 1.01 | [14] 0.961 | [15] 0.995 | [16] 1.02 | [17] 1 | [18] 1 | [19] 0.899 | [20] 0.965

CC(C)NS(=O)(=O)NC(=O)c1cc(-n2c(=O)cc(C(F)(F)F)[nH]c2=O)c(F)cc1Cl
inactive: [1] 1.11 | [2] 1.04 | [3] 1.01 | [4] 1.01 | [5] 0.984 | [6] 0.991 | [7] 1.02 | [8] 0.993 | [9] 1.02 | [10] 0.994 | [11] 0.998 | [12] 1.02 | [13] 1.03 | [14] 1.01 | [15] 1.03 | [16] 0.974 | [17] 0.991 | [18] 0.977 | [19] 1.05 | [20] 0.983
